According to the supplement of paper PMC12632987:

T1: USP38, Q8NB14
T1 chain: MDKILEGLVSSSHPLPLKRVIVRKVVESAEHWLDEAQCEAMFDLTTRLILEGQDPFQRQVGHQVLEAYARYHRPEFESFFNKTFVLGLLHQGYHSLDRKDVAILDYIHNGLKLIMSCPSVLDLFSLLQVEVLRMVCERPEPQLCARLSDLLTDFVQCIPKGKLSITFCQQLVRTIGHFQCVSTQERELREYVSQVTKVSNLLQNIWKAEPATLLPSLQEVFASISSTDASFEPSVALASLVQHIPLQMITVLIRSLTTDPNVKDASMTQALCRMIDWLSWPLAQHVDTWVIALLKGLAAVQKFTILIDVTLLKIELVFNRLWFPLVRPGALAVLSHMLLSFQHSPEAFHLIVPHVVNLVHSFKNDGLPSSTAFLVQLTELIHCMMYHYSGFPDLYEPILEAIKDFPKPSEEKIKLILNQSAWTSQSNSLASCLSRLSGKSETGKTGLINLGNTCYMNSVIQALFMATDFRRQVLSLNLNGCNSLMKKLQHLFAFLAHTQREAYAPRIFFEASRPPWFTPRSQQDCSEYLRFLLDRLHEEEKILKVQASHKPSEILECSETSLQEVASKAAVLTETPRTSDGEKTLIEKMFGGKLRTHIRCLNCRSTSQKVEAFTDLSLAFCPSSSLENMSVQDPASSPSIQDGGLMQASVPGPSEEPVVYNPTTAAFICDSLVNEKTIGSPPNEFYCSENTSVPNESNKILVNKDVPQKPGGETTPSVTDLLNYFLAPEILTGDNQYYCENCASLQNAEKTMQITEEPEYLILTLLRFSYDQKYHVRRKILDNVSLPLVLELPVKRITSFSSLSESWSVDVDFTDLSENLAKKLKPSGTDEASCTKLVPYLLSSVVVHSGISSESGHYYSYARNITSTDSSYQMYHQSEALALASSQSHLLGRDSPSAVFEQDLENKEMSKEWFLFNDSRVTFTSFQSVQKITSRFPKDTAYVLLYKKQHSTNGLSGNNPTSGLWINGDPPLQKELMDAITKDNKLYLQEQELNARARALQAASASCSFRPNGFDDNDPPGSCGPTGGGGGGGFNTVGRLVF


Molecular target: T1, USP38, Q8NB14
Experiment: median log2 fold change of GCK-ALFA target abundance (FLAG IP / Myc IP barcode read proportion) (log2 ratio); each designed protein is fused to an ALFA-tag nanobody in HEK293 cells to bring the named protein to FLAG-tagged glucokinase (GCK); Myc marks an untargeted standard; higher = target protein stabilised (more abundant)
Conditions: target protein: 3xFLAG-MCP-GCK-ALFA reporter; HEK293 landing pad (RPLP)
Method in brief: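 HEK293 landing-pad cells received a recombined binder library fused to the ALFA nanobody and were induced with 2 μg mL^−1 doxycycline, then transfected with a plasmid encoding a FLAG-tagged target and a Myc-tagged standard. Lysates were collected after 48 h for anti-FLAG and anti-Myc immunoprecipitation, and the circular RNA barcodes were reverse transcribed, amplified and sequenced. Target abundance for each binder is the median log2 ratio of FLAG to Myc barcode read proportions. Barcodes had to reach a proportion of at least 10^−7 in both replicates, each binder needed at least 3 barcodes per replicate, a pseudocount of 10^−6 was applied, and the two replicates were pooled.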

| Binder | median log2 fold change |
| --- | --- |
| usp_38_diff_out_14_2_98 (protein) AEEELKKATEETLKVLDEAIKKAKELKERVKKDPSLAEEAREELFKAWDKAADAVGELAKLMEEHRELRELNKKAVEEVNKKLTELTEELLEALELAAEA | -0.576 |
| usp_38_diff_out_14_2_99 (protein) AKEELEKATKETLKVLKEAIKKAKELLKEVKKDPSKAEEATKKLFEEWDKAADAVGKLAKLIEEHKEERKLNKEAIEKVNKELTELTKVTLEALEEAAKA | -0.478 |
| usp_38_diff_out_14_54_123 (protein) SEELEELLEEARRALEEARRALREAERLLREGGPLEEVREALDRAARAIGRLGEALRRARALATDPEVLKELERLEKEADELVDRYTELARRALEMEAER | 0.491 |
| usp_38_diff_out_14_54_124 (protein) MEELERLLEEAERALREAEEALERAERLLEEGGPLEEIRRELDRAARAIGRLGEALRRARALATDPEVKKRLEELEKKADELVDRYNELARRALEMEAER | 0.191 |
| usp_38_diff_out_14_54_125 (protein) MEELEKLLKEAEKALKEAEKALAAAEALLEAGGPLAEIRALLDAAARAIGAAGEALRKARALATDPEVKKKLEELRKRADELVDRYNELARRALEREAAA | -0.00832 |
| usp_38_diff_out_14_54_126 (protein) SERLRRLLEEARRKLAEAERYLEEAEKALEEGAPLEEIERLLDEAARALGAAARALREAATLATDPESRAELEELRARADELTDRYTELAREAFLRRLEE | 0.0528 |
| usp_38_diff_out_14_54_127 (protein) DEEIKRLLEEARKYLEEAKKALAELKELVAAGAAPEEVFAAYDKAADAIAKAGEAIRRLMRLSTDPEVRKEAREIQEEADKLVDEMTEAVTAAQEKAAEA | 0.232 |
| usp_38_diff_out_14_54_128 (protein) DEEIERLLEEARKKLEELKKLKEELKKLVKAGASMEEIFAAYDKAADAAAAAGEAIRRLRKLSTDPEVKEEARKLEEEVNKLLDEVTELVTEALERAAER | -0.492 |
| usp_38_diff_out_14_75_129 (protein) SEREKLEERLEAAEARLAALVAAGVISGRTEVKLGAVLHVARLAIEQGDLETAEKLLEIVEKALADPANADKILDENEDFIVSTYKELALRELEEEEKKR | 0.261 |
| usp_38_diff_out_14_75_130 (protein) SMKEELEKRLEELEERLKELEEKGVLTGRTVVELGGVLYVARLAIEAGDLETAEKLLEIAEKALEDPENAKEILDENEDFIVSTHIELELRRIEEEEAAR | -0.097 |
| usp_38_diff_out_14_75_131 (protein) SEREELERRLEELRARLAALEAAGVITGRKVVKLGGALHVAELAIRAGRLEEARKILDIVEEALDDPERADEILDENEDFIVDTYKELALAEIEAEEAAR | 0.103 |
| usp_38_diff_out_14_75_132 (protein) SEKEELEKRLEELEKRLEELEKEGKLTGRLVVELGGVLHVAREAIEAGKLETAKKLLEIAEQALEDPERAREILRENEDFIVDTYKELALEEIEKEEAER | -0.63 |
| usp_38_diff_out_14_75_133 (protein) SEREELEKRLEELRARLAALVAAGVISGRLEVELGAVLYTAELAIEAGKLEEAKKLLDIAEAALDDPANAKAILDANEDFIVSTYKELELERIEREEEEE | 0.198 |
| usp_38_diff_out_14_75_134 (protein) SEKEELEERLAALEARLEALVAEGVISGRLEVELGAVLHTARLAIEAGRLEEARRLLDIAEEALADPARAREILRANEDFIVSTHLRLELERLAAEEAAR | 0.0715 |
| usp_38_diff_out_14_75_135 (protein) SEREELERRLEELEERLARLVAEGVISGRTEVKLGAVLHVARLAIEEGRLEEARKLLEIVERALADPERADEILEENEDFIVSTYLELELRRLAEEEAKR | -0.475 |
| usp_38_diff_out_14_75_136 (protein) SEREELRARLAAARARLDALVAAGVISGRLEVELGAVLHVAALAIEAGDLETARRLLDIVEAALADPARAREILRAAEDFIVDAYKRLELRRIEEEEEER | 0.0109 |

| Binder | median log2 fold change |
| --- | --- |
| usp_38_diff_out_14_75_137 (protein) SRKEELRERLAEARARLDALVAEGRITGRLEVELRGILHIAEEAIEAGRLEEAERLLDIAERALDDPANARAIIRANEDFIVSTAKKLDLERIEEEEERR | 0.124 |
| usp_38_diff_out_14_75_138 (protein) SREEELRKRLEEAEARLAELVAQGKITGRKEVELRGILHIAREAIEAGRLEEAEKLLDIAEEALENPEKAKEIIDENEDFIVSTAKELALREIEEEEKRR | 0.163 |
| usp_38_diff_out_15_114_139 (protein) SEEEEAEEELRKLEIEQGKKVAEDLLAELERLAKEGRLTPAREERLLLGLKGLAKLAIELKDKELAELVLKALEAFAKISSPEHRKEAEKLAKELKEAMA | 0.292 |
| usp_38_diff_out_15_114_140 (protein) SAEEEAAEELRQREIAAGRDVARDLLAELRELKKRGRLTPAREERLLLGLEGLARLAIELGDEELARLVLEALDAFAEISDPETQARARALRAELEAAMA | 0.0749 |
| usp_38_diff_out_15_114_141 (protein) SAEEEAAAELREREVAAGLAVARDLLAELEELARRGRLTPAREERLLLGLRGLARLAIELGDRELAEEVLRALDAFAAIASPELRAEAEALRAELEAAMA | 0.234 |
| usp_38_diff_out_15_114_142 (protein) SAEEEAEEELRELEIKAGKDVAEELLEELKELRKRGRLTPAREERLLLGLRGLAILAIELKNKELAELVLEALEEFAKISDPETRAEAEKLAAELKKAMA | 0.0926 |
| usp_38_diff_out_15_114_143 (protein) SEEEEAEEELRRLEIEEGLRVAEELLAELEELRKRGRLTPAREERLLLGLEGLAILAIELGDEELARRVLEALRALAEISSPETRARAEALAAELEAAMA | -0.119 |
| usp_38_diff_out_15_17_144 (protein) DPESEALYREALRANIASVFDEAAAIAAKRAARAEAEGNAELAAALRRLRDLLEHRDETPLADIAAAARELAALAEEAGDYRTAAIAGGVAAAAEELAEL | 0.158 |
| usp_38_diff_out_15_17_145 (protein) DEEARRLELEAERAAMDAVIADARATLTRLAAKAKAAGWAEVAAEYEAAIAALDAGDLEAAAEHLERAARLLWDKNPRDATIAGGLAYALRRKVELDRLE | -0.0496 |
| usp_38_diff_out_15_42_146 (protein) SQLEEELRLIVEAMEAERDRVVADVATLPEAKLKRLARRNLEGAKGEAERTGDPVAAEIAALYEEGLANPATLKAKMQEAVRLTYDRAIAEVRRRMEEEA | -0.607 |
| usp_38_diff_out_15_85_147 (protein) ALEELRRELEEAIREARRLLEEARKLLAEKTPEALKAAREALDRAAEHLGRAAELLRELRRAGADPAELARLQAELDELVDEYEKLALELFEKEIELQEA | 0.0216 |
| usp_38_diff_out_15_85_149 (protein) KIEELKKQLQAAIDEAEALLAEAEALLKKGTPEALEAARKALDAAAKAIGQADQLLRELRKAGADKEELEAYQKRLDALTDRYEALARELFEKEMELQEK | 0.113 |
| usp_38_diff_out_15_85_150 (protein) TPEELKAEIEREIEEAERLLERAEELLRDPEAPLEEIRRVLDEAAEALGRADHLARELRRLSPEYRAYVEEVLKRLDELVDRLEELAREAFLREADELEA | 0.0224 |
| usp_38_diff_out_15_85_151 (protein) SPEELKKKIEEKLEEARRLLEEARRLLADPNAPLEEIRKVLDEAARALGEAEHLARELRKLSPEYREEVEKYLKELDELVDELEALAREAFLREAEAQEA | 0.0262 |
| usp_38_diff_out_15_85_152 (protein) SPEEIKKEIKKEIEKAKELIKEAKKLLKDPNAKLEEIRKVLDEAAKALGKAEYLARELRKLSPEYREEVKEYLKELDELVDELEKLEREAFLRMAEEQEA | 0.113 |
| usp_38_diff_out_15_85_153 (protein) SPEEIKKEIEREIEEAERLIEEARRLLEDPEAPLEEVREVLDEAARHLGRAQHLARELRRLSPEYREFVKEAEKRLDELVDELEELAREAHLREAEELEA | -0.141 |
